# Screening results as filed in PubChem.
# Most compounds without a hit are left out; they make up all but 6.7% or so of the library.
# KB-V1 MDR tox: kills drug-selected multidrug resistant KB-V1 cells; 3.4% of 400,000 active; KB-V1 MDR cells viability, CellTiter-Glo, 72 h; Potency, µM (highest dose often 46.1 µM), hits mostly cytotoxic; AID 1347076; further: on the % scale 0 is the no-effect control and ±100 the full control effect; nearly all actives have a fitted effect of over 60% in size
#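 Following 72 h at 37 degrees C with compound, KB-V1 cell viability was read by CellTiter-Glo luminescence, medium being phenol-red-free DMEM plus 10% FBS; concentration-response parameters came from normalized, curve-fitted qHTS data.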
# KB-3-1 cytotox: KB-3-1 parental cell cytotoxicity | KB-3-1 viability, CellTiter-Glo ATP luminescence, 72 h | Potency, µM (titrated, usually from 46.1 µM), usual class: cytotoxic | 1.4% of 400,000 active; further: on the % scale 0 is the no-effect control and ±100 the full control effect; nearly all actives have a fitted effect of over 60% in size
#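 Viability of parental KB-3-1 cells, measured by CellTiter-Glo luminescence, followed a 72 h incubation at 37 °C with pinned compounds in phenol-red-free DMEM containing 10% FBS.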
# SW480 rereplic: DNA re-replication induction in SW480 cells; SW480 DNA re-replication, Hoechst DNA content imaging, 48 h; Potency, µM (doses to about 46.1 µM), for inactives: at the top dose re-replication activation, actives largely listed as activators; 1.8% of 340,000 active; further: % of control where 0% means no effect; nearly all actives have a fitted effect of over 55% in size
#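 Image-based read-out: total Hoechst fluorescence of nuclei (405 nm excitation, 500-530 nm emission), with hits raising the fraction of high-intensity nuclei. SW480 colon cells incubated 48 hr with compounds at 37 C.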
# MCF10A rerep: DNA re-replication induction in MCF 10a cells; AID 624296; 2.9% of 350,000 active; Potency, µM (doses to about 46.1 µM), inactives show at the highest dose activity, positive = re-replication, actives largely listed as activators; MCF 10A DNA re-replication, Hoechst nuclear intensity, 48 h; further: % of control where 0% means no effect; nearly all actives have a fitted effect of over 50% in size
# PINK1 modulator: PINK1 expression modulation | 0.2% of 410,000 active | Potency, µM (doses to about 76.6 µM), inactives show at the highest dose activation (PINK1 increase), most hits filed as activators | PINK1 immunofluorescence, high-content cytometry, 24 h | AID 624263; active means well fitted activation curve with a large enough effect; inconclusive means small, poorly fitted or top-dose-only effect; cell line not stated here; further: % of control where 0% means no effect; nearly all actives have a fitted effect of over 65% in size
#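 PINK1 protein, normally rapidly degraded, was detected by immunofluorescence after 24 hour compound treatment of a stable cell line. Titration data (5 concentrations) came from laser-scanning cytometry, with CCCP-treated wells as controls.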
# * = called active by the depositor; i = inactive; ? = inconclusive; · = not tested or not shown; [ ] = dose if it differs, or a comment. Unless noted, the call rests on the fitted dose curve; in most records, active means well fitted curve in the direction sought with a large enough effect; inconclusive means small, poorly fitted or top-dose-only effect, or another doubt; inactive means no such curve, though single readings can be large; an effect the other way counts as inactive or inconclusive. Potency means the concentration at half of the fitted maximal effect.
SMILES,KB-V1 MDR tox,KB-3-1 cytotox,SW480 rereplic,MCF10A rerep,PINK1 modulator
Cc1c(Cl)cccc1NC(=O)CCn1cnnn1,i,i,·,·,4%
CC(C)[C@H](NC(=O)c1ccccc1Cl)C(=O)OCc1cc([N+](=O)[O-])cc2c1OCOC2,21µM*,i,-2%,13%,3%
Cc1ccn(-c2ccc([N+](=O)[O-])cc2)n1,i,i,21µM*,-183%[0.0737 µM],-2%
O=S(=O)(c1cccc(C(F)(F)F)c1)N1CCN(c2nc(-c3cccs3)nc3cc(Cl)ccc23)CC1,·,·,·,·,-1%
CCN(CCCNC(=O)CCCN1C(=O)COc2ccc(C)cc21)c1cccc(C)c1,12µM*,i,-3%,3%,1%[38.3 µM]
Cc1ccc(NC(=O)/C(C#N)=C/c2cc(C)n(-c3ccc(F)cc3)c2C)cc1C,i,i,·,·,-2%
O=C(CN1CCCC1c1cccs1)N1CCN(S(=O)(=O)c2cccc(F)c2)CC1 (configuration not stated),i,i,4%,0%,2%
COc1ccc(NC(=O)c2cc3ccccc3oc2=O)c(OC)c1,i,i,0%,7%,?
O=C(CCN1C(=O)/C(=C/c2ccc(F)cc2)SC1=S)NC1C=CS(=O)(=O)C1 (configuration not stated),?,i,27%,?,4%
COc1cccc(C(=O)NCCS(=O)(=O)N2CCCC(C)C2)c1 (configuration not stated),i,i,·,·,1%
COc1ccc2c(c1)[C@H]1[C@H](CO2)[C@H](c2ccccc2)[C@]2(C)C(=O)Nc3ccccc3C(=O)N12,?,?,?,29µM*,3%
C[N+](C)(C)CC(=O)N/N=C/c1c2ccccc2cc2ccccc12,?,i,30%,18µM*,0%
CC1CCCN(C(=O)C(C)Sc2nc(-c3ccccc3)cc(C(F)(F)F)n2)C1 (configuration not stated),?,i,?,?,·
CC(C)OCCCn1c(=NC(=O)c2cccs2)c(C#N)cc2c(=O)n3ccccc3nc21,?,i,21µM*,12µM*,7%
CCN(CC)c1ccc(C(=O)NNC(=O)C2CSC3(C)CCC(=O)N23)cc1 (configuration not stated),i,i,8%,0%,-1%
CN(C)CCNc1ncnc2c1ncn2[C@H]1CN(Cc2ccc(F)cc2)C[C@@H](CO)O1,i,8.2µM*,·,·,1%
CN1CCc2c(OCC(=O)NC3CCCCC3)cccc2C1=O,i,i,-16%,-2%,1%
COc1ccc(-c2cc(C(F)(F)F)n3nc(C(=O)Nc4c(C)n(C)n(-c5ccccc5)c4=O)cc3n2)cc1,i,?,20%,18µM*,-2%
Cc1cccc(N/N=C(\C(N)=O)C2=NC(C)(C)Cc3ccccc32)c1,23µM*,16µM*,16%,12µM*,0%
CCNc1ncc2ncc(=O)n(C3CC3)c2n1,·,·,·,·,-1%
Cc1ccc(-c2c3c(nc4sc(C(N)=O)c(N)c24)CCCC3)o1,i,i,-447%,?,0%
O=C(NC12CC3CC(CC(C3)C1)C2)c1ccc([N+](=O)[O-])o1,i,5.2µM*,?,8.2µM*,0%
C=Cc1ccc(C(=O)N2CCc3c(cnc(C)c3CNC(=O)c3ccc4c(c3)OCO4)C2)cc1,·,·,·,·,-1%
N/C(Cc1ccc([N+](=O)[O-])cc1)=N\OC(=O)c1ccc([N+](=O)[O-])cc1,?,i,-6%,2%,2%
Cn1c(=O)c2c(nc(Cl)n2Cc2ccc(Cl)c(Cl)c2)n(C)c1=O,16µM*,?,-7%,0%,-1%
SMILES,KB-V1 MDR tox,KB-3-1 cytotox,SW480 rereplic,MCF10A rerep,PINK1 modulator
COc1cc(OC)c(OC)cc1/C=C/c1nc2cc3ccccc3cc2c(=O)n1-c1ccc(F)cc1F,i,12µM*,·,·,1%
CCOC(=O)C1=C(Nc2ccc(OC)cc2)C(N)=NC1=N,1.8µM*,?,·,·,8%
Cc1cc(C)n2nc(C(=O)N/N=C/c3c4ccccc4cc4ccccc34)nc2n1,?,i,?,8.2µM*,12%
Cc1ccccc1-c1nc(S(=O)(=O)c2ccccc2)c(NCCCN2CCOCC2)o1,i,23µM*,5%,-3%,0%
Cc1ccc(S(=O)(=O)N2c3ccccc3-c3c(ssc3=S)C2(C)C)cc1,21µM*,?,?,?,4%
CC(=O)c1cnc2n(c1=O)CCS2,i,i,13µM*,-17%,-1%
CCc1ccc2[nH]c(=O)c(C(c3nnnn3CC3CCCO3)N3CCCc4ccccc43)cc2c1 (configuration not stated),?,i,?,?,-4%[38.3 µM]
COc1ccc(OC)c(NC(=O)c2ccccc2SC)c1,18µM*,i,-1%,2%,-2%[38.3 µM]
O=C(O)CN1C(=O)c2cccc3c(Br)ccc1c23,i,i,-4%,2%,-1%
COc1ccc(CN(C)C(=O)Cn2cnc3c(NCc4ccccc4)ncnc32)cc1OC,i,i,-3%,-3%,0%
N/C(Cc1ccc([N+](=O)[O-])cc1)=N\OC(=O)c1cccc(Br)c1,i,i,12µM*,?,0%
Cc1ccc(-n2ncc3c(NCCCc4ccccc4)ncnc32)cc1,i,i,·,·,9%
Cc1cc(O)ccc1-c1ccc2nncn2c1,i,i,·,·,5%
CC(C)CN1CCCC2(CCN(C(=O)c3cccc(F)c3)CC2)C1,·,·,·,·,1%
Cc1cccc(C2=NN(c3ccccc3)[C@@H](C(=O)N3CCOC3=O)[C@@H]2c2ccc([N+](=O)[O-])cc2)c1,i,i,17%,-8%,0%
Cc1nc2c(-c3ccccc3)c(C)[nH]n2c(=O)c1Cc1ccc(Br)cc1,·,·,·,·,3%
O=C(NCCNC(=O)c1ccccc1F)c1ccccn1,i,i,-16%,-8%,7%
COc1ccc(N(C)S(=O)(=O)c2cccc(C(=O)Nc3ccc(N4CCOCC4)cc3)c2)cc1,15µM*,?,?,16%,4%
CN(C(=O)CC1C(=O)NCCN1Cc1ccoc1)C1CCOCC1 (configuration not stated),i,i,-20%,-9%,1%
COCC(C)Nc1ncnc2c1cnn2-c1ccc(C)c(C)c1 (configuration not stated),i,i,·,·,0%
Cc1cnc(-n2ncc(C(=O)NCC3CCCN(C)C3)c2C)nc1-c1cccs1 (configuration not stated),·,·,·,·,0%
CCn1c(-c2cc3c(C(F)(F)F)nn(C)c3s2)n[nH]c1=S,10µM*,?,0%,11%,-44%[38.3 µM]
